The subject of assay [1] is Zika virus NS2B-NS3 protease (unlinked complex). The assay can be described thus: Primary screen GU Rhodamine qHTS for Zika virus inhibitors: Unlinked NS2B-NS3 protease assay (AID 1347159). Note: nearly all actives have a fitted effect of over 60% in size. In a few lines: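 Percent inhibition came from the 15-min rise in Rhodamine110 fluorescence (1.5 microM substrate, ~15% conversion), normalized to no-inhibitor and no-enzyme wells and Hill-fitted. Unlinked protease, 25 nM, pH 8.0 Tris buffer; compounds up to 114 microM, 15-min preincubation.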
Background: In qHTS, concentration-response curves come from the screen itself.

In assay [2] the test system is Zika virus NS2B-NS3 protease (linked construct). The assay can be described thus: Primary screen NINDS Rhodamine qHTS for Zika virus inhibitors (AID 1347160). Note: nearly all actives have a fitted effect of over 55% in size. Note: potency is the fitted concentration of half-maximal effect. In a few lines:
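Rhodamine110-peptide cleavage (1.5 µM substrate) by 25 nM linked NS2B-NS3 enzyme at pH 8.0 (Tris, Tween 20), after 15 min RT preincubation with compounds; 15-min fluorescence change normalized to controls and Hill-fitted.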

The nature of assay [3]: Confirmatory screen NINDS Rhodamine qHTS for Zika virus inhibitors (AID 1347161). Note: nearly all actives have a fitted effect of over 60% in size. Note: potency is the fitted concentration of half-maximal effect. In a few lines:
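Kinetic fluorescence (Ex 480 nm, Em 540 nm) over 15 min with 1.5 microM Rhodamine110 peptide and 25 nM linked protease.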

The nature of assay [4]: Vero cells viability qHTS for Zika virus inhibitors (AID 1347167). Summed up:
(§1)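 qHTS titration; 24-48 h compound exposure, 37 degrees C/5% CO2; DMEM, 4% FBS; CellTiter Glo ATP luminescence.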

Assay [5] in a line: HepG2 cells viability qHTS for Zika virus inhibitors (AID 1347168). Note: potency is the fitted concentration of half-maximal effect. In a few lines: as §1
Assay [6] is described as follows: qHTS to identify inhibitors of the type 1 interferon - major histocompatibility complex class I in skeletal muscle: primary screen against the NCATS Mechanism Interrogation Plate v5.0 (MIPE) Libary (AID 1347411). Note: nearly all actives have a fitted effect of over 65% in size. Note: potency is the fitted concentration of half-maximal effect. In a few lines:
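HLA-B HiBit myoblasts, dexamethasone-free medium + 4 ng/ml IFN-b, 24 h compound, 11-pt 1:3 from 46 uM final. Readout: Nano-Glo HiBiT lytic luminescence after 10 min lysis, RT.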

Assay [7] can be described thus: Confirmatory screen GU Rhodamine qHTS for Zika virus inhibitors qHTS (AID 1347157). Note: potency is the fitted concentration of half-maximal effect; nearly all actives have a fitted effect of over 70% in size. In a few lines: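 Buffer 10 mM Tris-HCl pH 8.0, 0.01% Tween 20. Unlinked protease 25 nM; compound preincubation 15 min, RT, protected from light. Substrate Rhod110, 1.5 microM; ~15% conversion in 15 min.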
In assay [8] the test system is Zika virus NS2B-NS3 protease (linked). The assay can be described thus: 384 well plate NINDS AMC confirmatory qHTS for Zika virus inhibitors (AID 1347163). Note: potency is the fitted concentration of half-maximal effect; nearly all actives have a fitted effect of over 50% in size. Summed up:
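Enzyme (5, 30 or 60 nM final) first met test compounds for ~15 min. The AMC-tagged peptide Ac-VKTGKR-AMC followed at 30 microM. Fluorescence was then recorded at 25 min and scaled against no-enzyme and no-inhibitor wells.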

The subject of assay [9] is Zika virus NS2B-NS3 protease (linked construct). The assay can be described thus: 384 well plate NINDS Rhodamine confirmatory qHTS for Zika virus inhibitors (AID 1347164).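 Note: fluorescence from protease cleavage of Ac-LKRR-rhodamine 110 substrate; potency is the fitted concentration of half-maximal effect; nearly all actives have a fitted effect of over 65% in size.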 Summed up: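 Linked NS2B-NS3 protease (final 5, 30 or 60 nM) preincubated ~15 minutes with compounds, then 10 microM Ac-LKRR-Rhodamine 110 added. Fluorescence (485/538 nm) read after 25 minutes at room temperature, normalized to no-enzyme and no-inhibitor controls.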

Assay [10] can be described thus: Tertiary RLuc qRT-PCR qHTS assay for Zika virus inhibitors (AID 1347169). Note: potency is the fitted concentration of half-maximal effect; nearly all actives have a fitted effect of over 55% in size. Summed up:
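Vero cells (1,000/well) infected with recombinant ZIKV-RLuc (Cambodian) at MOI 1-2 after compound addition, 48-72 hrs at 37 degrees C. Live-cell Renilla luciferase substrate added; luminescence read after 1-1.5 hrs.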

This passage reports Potency results from PubChem BioAssay (NCATS).

The structures appear in SMILES notation. Inconclusive results are not listed. Calls of active or inactive are those of the source. Calls come from the whole dose curve; as a rule, active = well fitted curve in the direction sought with a large enough effect; inconclusive = small, poorly fitted or top-dose-only effect, or another doubt; inactive = no such curve, though single readings can be large; an effect the other way counts as inactive or inconclusive.

Consider `CCn1nnc2c(N3CCOCC3)nc(-c3ccc(NC(=O)Nc4ccc(C(=O)N5CCN(C)CC5)cc4)cc3)nc21`, for which the Potency result in [1] and in [2] was “inactive” each time.

Turning to `CNC(=O)c1ccccc1Nc1nc(Nc2ccc(N3CCOCC3)cc2OC)ncc1Cl`, the Potency result in [1] and in assay [2] was “inactive” each time.

`Cc1ccc(C(=O)Nc2cccc(C(F)(F)F)c2)cc1-c1ccc2nc(NCCN3CCOCC3)ncc2c1`: the Potency result in [1], in [2], in [3] and in [4] was “inactive” each time. In addition, the Potency in [5] is 8.27 µM (active); in assay [6], 5.87 µM (active).

With `COc1cc2c(Oc3ccc(NC(=O)C4(C(=O)Nc5ccc(F)cc5)CC4)cc3F)ccnc2cc1OCCCN1CCOCC1`, the Potency result in [1] and in assay [2] was “inactive” throughout.

Take `CC1(C)CC(=O)c2c(C(F)(F)F)nn(-c3ccc(C(N)=O)c(NC4CCC(OC(=O)CN)CC4)c3)c2C1` (configuration not stated): the Potency entry in assay [1] and in assay [2] was “inactive” in each case.

For `C[C@]1(CO)CN(c2cc(C(=O)Nc3ccc4c(c3)-c3c(c(C(N)=O)nn3-c3ccc(F)cc3)CC4)c(Cl)cn2)C[C@@]1(C)CO`, the Potency entry in assay [1] and in assay [2] was “inactive” each time.

For the molecule `CC(C)(O)c1cc2nc(-c3cnc(N)nc3)nc(N3CCOCC3)c2s1`, the Potency result in assay [1] and in assay [2] was “inactive” throughout.

As for `NC(=O)Nc1cc(-c2cccc(F)c2)sc1C(=O)N[C@H]1CCCNC1`, the Potency entry in [1] and in assay [2] was “inactive” each time.

For the molecule `COc1cc2c(NC3CCN(C(C)C)CC3)nc(C3CCCCC3)nc2cc1OCCCN1CCCC1`, the Potency entry in assay [1] and in assay [2] was “inactive” throughout.

As to `O=C(Nc1ncc(-c2cc(C(F)F)nn2-c2c(Cl)cccc2Cl)s1)C1CC1`, the Potency result in [1] and in assay [2] was “inactive” each time.

Consider `O=C(O)C1(Cc2cccc(Nc3nccs3)n2)CCC(Oc2cccc(Cl)c2F)CC1` (configuration not stated), for which the Potency is 6.98 µM (active) in assay [7]; 4.47 µM (active) in assay [2]; 3.5 µM (active) in [3]; 3.16 µM (active) in [8]; 14.1 µM (active) in assay [9]. For the same molecule, the Potency entry in assay [4], in assay [5] and in assay [6] was “inactive” throughout.

Turning to `CC(O)C1C(=O)N2C(C(=O)O)=C(SC3CNC(C(=O)N(C)C)C3)C(C)C12` (configuration not stated), the Potency entry in assay [1] and in [2] was “inactive” throughout.

As to `C1Cc2[nH]nc(-c3nn[nH]n3)c2C1`, the Potency entry in assay [1], in assay [2] and in assay [6] was “inactive” each time.

In the case of `NCC(=O)Nc1ccc(-n2nc(C(F)(F)F)cc2-c2ccc3c(ccc4ccccc43)c2)cc1`, the Potency entry in [1], in assay [2] and in assay [6] was “inactive” each time.

Take `Cc1ccc(C(N)=O)cc1Nc1nccc(-c2cn(C(C)C)c3cnccc23)n1`: the Potency result in assay [1] and in [2] was “inactive” each time. In addition, the Potency in [6] is 8.29 µM (active).

On to `CCc1c2c(nc3ccc(O)cc13)-c1cc3c(c(=O)n1C2)COC(=O)[C@]3(O)CC`, for which the Potency result in assay [1] and in assay [3] was “inactive” each time. For the same molecule, the Potency was 10 µM (active) in [2], 0.0658 µM (active) in [10] and 1.17 µM (active) in assay [6].

Regarding `C[C@@H](Oc1cc(-c2cnn(C3CCNCC3)c2)cnc1N)c1c(Cl)ccc(F)c1Cl`, the Potency result in assay [1] and in assay [2] was “inactive” in each case. Also, the Potency in [6] was 14.7 µM (active).

With `CNC(=O)c1cc(Oc2ccc(NC(=O)Nc3cc(C(C)(C)C)nn3-c3ccc4ncccc4c3)c(F)c2)ccn1`, the Potency entry in assay [1] and in assay [2] was “inactive” each time. Moreover, the Potency in [6] is 8.29 µM (active).

Consider `COc1ccc(-n2nc(C(N)=O)c3c2C(=O)N(c2ccc(N4CCCCC4=O)cc2)CC3)cc1`, for which the Potency result in assay [1], in [2] and in assay [6] was “inactive” each time.

With `Cc1cc(Nc2cc(CN3CCOCC3)c3nc(C)c(Cc4ccc(Cl)cc4F)n3n2)n[nH]1`, the Potency entry in assay [1] and in assay [2] was “inactive” each time. Also, the Potency in assay [6] is 5.23 µM (active).

On to `COCCOc1ccc2c(c1)ncn2-c1ccc2cccc(N3CCC(N)CC3)c2n1`, for which the Potency result in [1] and in assay [2] was “inactive” in each case. Besides, in assay [6], the Potency was 1.86 µM (active).

For the molecule `O=C(O)CCCc1c[nH]c2ccccc12`, the Potency entry in assay [1], in assay [2] and in assay [6] was “inactive” each time.

For `CC(C)Nc1cc(C(F)(F)F)cc2nc(NC(=O)c3cccnc3)nn12`, the Potency entry in assay [1], in [2] and in [6] was “inactive” in each case.

As for `CC(C)c1cc(-c2n[nH]c(=O)n2-c2ccc3c(ccn3C)c2)c(O)cc1O`, the Potency entry in assay [1] and in assay [2] was “inactive” throughout. Further, the Potency in assay [6] is 0.0262 µM (active).

For `Cc1ccc(C(=O)Nc2ccc(CN3CCN(C)CC3)c(C(F)(F)F)c2)cc1C#Cc1cnc2cccnn12`, the Potency entry in assay [1] and in [2] was “inactive” throughout. The Potency in [6] is 4.15 µM (active).

As for `OCCCNc1cc(-c2ccnc(Nc3cccc(Cl)c3)n2)ccn1`, the Potency result in assay [1] and in assay [2] was “inactive” each time. In addition, the Potency in assay [6] was 0.0415 µM (active).

On to `CN1CCC(CNc2ccc3ncc(-c4cccc(OC(F)(F)F)c4)n3n2)CC1`, for which the Potency entry in assay [1], in assay [2] and in assay [3] was “inactive” each time. The Potency in assay [5] was 11.7 µM (active); in [6], 14.7 µM (active).

Turning to `CNc1nccc(-c2cccnc2Oc2cc(C(=O)Nc3cccc(C(F)(F)F)c3)ccc2C)n1`, the Potency entry in assay [1] and in assay [2] was “inactive” in each case. Moreover, in [6], the Potency is 5.87 µM (active).

With `CCc1cc2c(cc1N1CCC(N3CCOCC3)CC1)C(C)(C)c1[nH]c3cc(C#N)ccc3c1C2=O`, the Potency result in assay [1], in assay [2] and in assay [6] was “inactive” each time.

As to `Cc1[nH]nc2ccc(-c3cncc(OC[C@@H](N)Cc4ccccc4)c3)cc12`, the Potency result in assay [1] and in assay [2] was “inactive” in each case. In addition, in assay [6], the Potency is 1.86 µM (active).
